# Assay results published in PubChem BioAssay AID2283220 (EPA ToxCast).
# Records with an inconclusive call do not appear. Active and inactive are the calls of the source. Rule for the calls: active = hit-call score of the fitted dose curve at least 0.9, where 1 is the maximum; inconclusive = response in the unintended direction; inactive = score below 0.9.
# Molecular target: human Serum/Glucocorticoid Regulated Kinase 1 (SGK1), SGK1 (gene 6446) (UniProt O00141)
# Test: NVS_ENZ_hSGK1: NovaScreen (NVS) Enzymatic Assay for human Serum/Glucocorticoid Regulated Kinase 1 (SGK1)
# Procedure: NVS_ENZ_hSGK1 is a biochemical, single-readout assay that uses extracted gene-proteins in a cell-free assay. Measurements were taken 1 hour after chemical dosing in a 96-well plate.NVS_ENZ_hSGK1 is one of one assay component(s) measured or calculated from the NVS_ENZ_hSGK1 assay. It is designed to make measurements of enzyme activity, a form of enzyme reporter, as detected with fluorescence intensity signals by Fluorescence and electrophoretic mobility shift technology.Data from the assay component NVS_ENZ_hSGK1 was analyzed into 1 assay endpoint. This assay endpoint, NVS_ENZ_hSGK1, was analyzed in the positive analysis fitting direction relative to DMSO as the negative control and baseline of activity. Using a type of enzyme reporter, loss-of-signal activity can be used to understand changes in the enzymatic activity as they relate to the gene SGK1. Furthermore, this assay endpoint can be referred to as a primary readout, because this assay has produced […] where this one serves a enzymatic activity function. To generalize the intended target to other relatable targets, this assay endpoint is annotated to the kinase intended target family, where the subfamily is serine/threonine kinase.
# Binding assays used specific radioligands (tritiated, iodinated) with non-radioactive competitive displacement ligands in agonist or antagonist protocols (as indicated) and various reference compounds and inhibitors to titrate specific binding to receptors and transporters. Most enzyme assays (CYPs, kinases, phosphatases, proteases, HDACs) used recombinant protein and specific substrates (fluorescence mostly, some colorimetric and radioactive) and inhibitors, followed by a biochemical separation of substrate and product. All assays for the biochemical HTS were initially run in duplicate at a single concentration (10 uM for CYP450 assays and 25 uM for all others). […]
# human Serum/Glucocorticoid Regulated Kinase 1 (SGK1), SGK1 (gene 6446), sequence (O00141 whole entry, looked up): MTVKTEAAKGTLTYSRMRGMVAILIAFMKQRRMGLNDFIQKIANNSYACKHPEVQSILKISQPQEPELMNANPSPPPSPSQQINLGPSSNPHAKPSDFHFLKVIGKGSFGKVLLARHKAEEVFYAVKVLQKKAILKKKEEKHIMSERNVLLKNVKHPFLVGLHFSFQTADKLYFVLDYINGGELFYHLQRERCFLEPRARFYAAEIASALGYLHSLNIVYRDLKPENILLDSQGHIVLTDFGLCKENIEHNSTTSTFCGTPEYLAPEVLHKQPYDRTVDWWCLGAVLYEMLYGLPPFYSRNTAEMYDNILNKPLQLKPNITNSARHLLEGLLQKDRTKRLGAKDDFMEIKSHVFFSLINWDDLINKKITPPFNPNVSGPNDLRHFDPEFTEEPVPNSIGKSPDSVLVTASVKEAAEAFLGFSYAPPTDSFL
Structure (SMILES),outcome,AC50
N#CSCSc1nc2ccccc2s1,inactive,–
O=C(Nc1ccc([N+](=O)[O-])cc1Cl)c1cc(Cl)ccc1O,inactive,–
S=C([S-])NCCNC(=S)[S-].[Mn+2],–,10.6 µM (active)
